Measurements: PubChem BioAssay (NCATS)
“And” between values parts separate entries of the source, which are not always exact repeats. Equal entries are not always repeated. Results filed as inconclusive are left out. The source made the active and inactive calls. Calls follow the shape of the dose curve; as a rule, active = well fitted inhibition curve with a large enough effect; inconclusive = small, poorly fitted or top-dose-only effect; inactive = flat fitted curve, though single readings scatter. Where a SMILES comes first, the peptide text is derived from it. The star is where a group is joined. Cbz = O=C(OCc1ccccc1)*; CH2Cl = ClC*
% is scaled to controls: 0 for no effect and ±100 for the full control effect; potency is read from the fitted curve at half-maximal effect.

Test: Primary qHTS for inhibitors of nuclear receptor binding SET domain protein 2 (NSD2) in an isogenic RCH-ACV NSD2 p.E1099K mutant (9B) (AID 1645876); also: nearly all actives have a fitted effect of over 70% in size
Settings: RCH-ACV (leukaemia line) NSD2 E1099K (9B) viability, CellTiter-Glo, 72 h; series mostly up to 44.9 µM; activity change, negative = viability loss: at the top concentration
In the case of `C/C(=C\Cc1c(O)c(Cl)c(C)c(C=O)c1O)CC/C=C(\C)[C@H]1CC(=O)C(C)(C)O1`, the Potency is reported as 2.52 µM (active).
In the case of `COc1cc2ncc(-c3ccccc3)nc2cc1OC`, the Potency is reported as 20.5 µM (active).
For `CCOC(=O)c1csc(Nc2ccc(Cl)cc2)n1`, the Potency was 18.3 µM (active).
In the case of `CC[C@H]1OC(=O)[C@H](C)[C@@H](O[C@H]2C[C@@](C)(OC)[C@@H](O)[C@H](C)O2)[C@H](C)[C@@H](O[C@H]2O[C@H](C)C[C@H](N(C)C)[C@H]2O)[C@](C)(O)C[C@@H](C)C(=O)[C@H](C)[C@@H](O)[C@]1(C)O`, the “activity change, negative = viability loss” value is reported as -9.77% [at 17.3 µM] (inactive).
In the case of `Cc1cc2ncc(C(=O)NCC(C)(C)NCC(=O)N3CCC[C@H]3C#N)cn2n1`, the “activity change, negative = viability loss” value is reported as -9.1% (inactive).
With `O=C(Nc1ncc([N+](=O)[O-])s1)c1ccccc1O` the “activity change, negative = viability loss” value was -16.3% (inactive).
With `CC(=O)OC[C@]12[C@H](OC(C)=O)[C@H](OC(=O)c3ccccc3)[C@@H]3[C@@H](OC(C)=O)[C@]1(OC3(C)C)[C@H](C)C[C@H](OC(C)=O)[C@@H]2OC(=O)c1ccccc1` the “activity change, negative = viability loss” value was -22.6% [at 17.3 µM] (inactive).
For `CCCCOC(=O)NS(=O)(=O)c1sc(CC(C)C)cc1-c1ccc(Cn2ccnc2)cc1`, the Potency was 23.5 µM (active).
With `C=C1/C(=C/C=C2\CCC[C@@]3(C)C2CCC3[C@H](C)/C=C/[C@@H](O)C2CC2)C[C@@H](O)C[C@@H]1O` (stereo partly specified) the Potency was 23 µM (active).
For `COc1cc(C(=O)O)ccc1NC(=O)C1NC(CC(C)(C)C)C(C#N)(c2ccc(Cl)cc2F)C1c1cccc(Cl)c1F` (stereo unspecified), the “activity change, negative = viability loss” value was 4.28% (inactive).
In the case of `Cc1ccc(OC[C@H](O)[C@H](C)NC(C)C)c2c1CCC2`, the “activity change, negative = viability loss” value is reported as -20.2% (inactive).
For `CC(C)=CCCC1(C)/C=C/C(OC(=O)C=C(C)C)C(C)(O)/C=C/C(=O)/C(CO)=C\C1` (stereo unspecified), the Potency was 11.2 µM (active).
For `CC1(C)CCCC2(C)C1C(=O)C=C(C(=O)O)C2(O)C(=O)O` (stereo unspecified), the Potency was 25.8 µM (active).
For `COc1c2c(nc3occc13)C(CC=C(C)C)(OC)C(O)CC2` (stereo unspecified), the “activity change, negative = viability loss” value was -29.2% (inactive).
For `C=C(C)C1=C[C@@]2(C)C(=CC1=O)CC[C@@H](O)[C@@H]2C`, the “activity change, negative = viability loss” value was -23.4% (inactive).
In the case of `CC(C)C[C@H](NC(=O)CNC(=O)OCc1ccccc1)C(=O)N[C@@H](Cc1ccccc1)C(=O)CCl` (Cbz-Gly-Leu-Phe-CH2Cl), the Potency is reported as 7.28 µM (active).
With `C/C=C(\C)C(=O)O[C@H]1C[C@](C)(O)[C@H]2CC=C(C)[C@H]2[C@@H]2OC(=O)[C@H](C)[C@H]21` the “activity change, negative = viability loss” value was -33.9% (inactive).
For `C=C1C(=O)OC2CC(C)C(CCC(C)=O)=CCC12` (stereo unspecified), the Potency was 18.3 µM (active).
In the case of `CCNC1(C(N)=O)CN(c2nc(C)nc3c(-c4ccc(Cl)cc4)c(-c4ccccc4Cl)nn23)C1`, the Potency is reported as 20.5 µM (active).
In the case of `C=C(C)[C@@H]1CC[C@]2(C(=O)O)CC[C@]3(C(=O)O)[C@H](CCC4[C@@]5(C)CCC(=O)C(C)(C)C5CC[C@]43C)C12` (stereo partly specified), the Potency is reported as 11.2 µM (active).
In the case of `CC(C)n1c(=O)c(C(=O)NC2CC3CCC(C2)N3C[C@@H](O)CN(C)S(C)(=O)=O)cc2ccccc21` (stereo partly specified), the “activity change, negative = viability loss” value is reported as -20% (inactive).
In the case of `Cn1cc(C2=C(c3coc4ccccc34)C(=O)NC2=O)c2cc(Br)ccc21`, the Potency is reported as 18.4 µM (active).
For `C=C(C)C1CCC2(C(=O)O)CCC3(C)C(CCC4C5(C)C(C=O)C(O)C(C)(C)C5CCC43C)C12` (stereo unspecified), the “activity change, negative = viability loss” value was -26.2% [at 17.3 µM] (inactive).
With `CC(=O)O[C@@H]1C2=C(O)C(=O)[C@](C)(OC(C)=O)C(=O)C2=CO[C@@]12O[C@@H](C)CC[C@H]2OC(C)=O` the “activity change, negative = viability loss” value was -25.8% [at 17.3 µM] (inactive).
With `CC(=O)N[C@H]1[C@H](O[C@H]2CC[C@@]3(C)C(CC[C@]4(C)C3CC=C3C5CC(C)(C)CC[C@]5(C(=O)O)C(O)C[C@]34C)C2(C)C)O[C@H](CO[C@@H]2O[C@H](C)[C@H](O)[C@H](O)[C@H]2O[C@@H]2OC[C@@H](O)[C@H](O)[C@H]2O)[C@@H](O)[C@@H]1O` (stereo partly specified) the Potency was 2.45 µM (active).
With `COc1cc2c(cc1O)C1(Cc3ccc4c(c3C1O)OCO4)[N+](C)([O-])CC2` (stereo unspecified) the “activity change, negative = viability loss” value was -4.7% (inactive).
In the case of `O=C(Cc1cccc(OC(F)(F)F)c1)Nc1ccc(CCCCc2nnc(NC(=O)Cc3ccccn3)s2)nn1`, the “activity change, negative = viability loss” value is reported as -26.3% (inactive).
For `COC1C(OC(=O)/C=C/C=C/C=C/C=C/C(=O)O)CCC2(CO2)C1C1(C)OC1CC=C(C)C` (stereo unspecified), the “activity change, negative = viability loss” value was -31.7% [at 17.3 µM] (inactive).
With `Cc1ccc(NC(=O)c2ccc(CN3CCNCC3)cc2)cc1Nc1nccc(-c2cccnc2)n1` the Potency was 16.3 µM (active) and 14.8 µM (active).
In the case of `Nc1nc(Cl)nc2c1ncn2C1OC(CO)C(O)C1F` (stereo unspecified), the Potency is reported as 0.0092 µM (active).
In the case of `CCC/C=C/C(=O)O[C@H]1CC(C)(C)CC2[C@@]13[C@H](O)C[C@]1(C)[C@@]2(CCC2[C@@]4(C)CC[C@H](O[C@@H]5O[C@H](C(=O)O)[C@@H](O)[C@H](O[C@@H]6O[C@H](CO)[C@H](O)[C@H](O)[C@H]6O[C@@H]6O[C@@H](C)[C@H](O)[C@@H](O)[C@H]6O[C@@H]6OC[C@](O)(CO)[C@H]6O)[C@H]5O[C@@H]5O[C@H](CO)[C@H](O)[C@H](O)[C@H]5O)C(C)(C)C4CC[C@]21C)O[C@H]3O` (stereo partly specified), the Potency is reported as 1.73 µM (active).
